Test results published in PubChem BioAssay AID1851 (National Center for Advancing Translational Sciences (NCATS), 2009).
The campaign covered roughly 16,000 compounds. About 4,000 (25%) were called active. About 26% were inconclusive and are not listed. Calls follow the shape of the dose curve; as a rule, active = well fitted curve in the direction sought with a large enough effect; inconclusive = small, poorly fitted or top-dose-only effect, or effect the other way; inactive = no such curve, though single readings can be large or run the other way. Not all results are given here.

What follows are compounds tested against Cytochrome P450 2C9 (Homo sapiens) (UniProt P11712) (assay: Cytochrome panel assay with activity outcomes). Settings: recombinant CYP, pro-luciferin dealkylation, luminescence, p450-cyp2c9; series mostly up to 57.1 µM; activity, negative = inhibition: at the top concentration.
% is scaled to controls: 0 for no effect and ±100 for the full control effect.

Sequence of Cytochrome P450 2C9 (Homo sapiens) (P11712 whole entry, looked up): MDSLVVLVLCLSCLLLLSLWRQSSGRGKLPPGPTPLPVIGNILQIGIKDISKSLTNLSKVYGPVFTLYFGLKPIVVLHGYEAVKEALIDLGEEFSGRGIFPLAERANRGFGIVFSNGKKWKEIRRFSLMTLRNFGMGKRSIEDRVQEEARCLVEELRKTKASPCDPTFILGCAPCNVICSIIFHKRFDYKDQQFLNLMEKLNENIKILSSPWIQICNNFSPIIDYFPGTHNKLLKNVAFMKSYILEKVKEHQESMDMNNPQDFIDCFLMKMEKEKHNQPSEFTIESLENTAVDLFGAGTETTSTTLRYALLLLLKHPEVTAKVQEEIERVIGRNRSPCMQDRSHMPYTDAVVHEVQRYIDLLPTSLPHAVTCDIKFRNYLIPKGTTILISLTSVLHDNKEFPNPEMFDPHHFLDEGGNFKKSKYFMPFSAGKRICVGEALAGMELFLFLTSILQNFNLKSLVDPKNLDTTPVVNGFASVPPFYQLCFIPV

activity, negative = inhibition, inactive:
Nc1nc(Nc2ccccc2)nc2c1ncn2[C@@H]1O[C@@H](CO)[C@H](O)[C@@H]1O -3.52%, CN(C)C(=O)c1ccc(-c2ccc3ncnc(N4CCNCC4)c3c2)cc1 6.81% [at 2.29 µM], Nc1nc(N)c(N=Nc2ccc(C(=O)O)c(O)c2)c(N)n1 -6.7% [at 11.4 µM], O=C(O)c1cccc2cccc(-c3cccc4cccc(C(=O)O)c34)c12 -4.84% [at 11.4 µM], CS(=O)(=O)N1CCC2(CC1)CN(C(c1ccccc1)c1ccccc1)C2 11.5%, Cn1c(=O)c(-c2ccc(F)cc2)nc2cnc(N3CCOCC3)nc21 6.99%, O=[n+]1c2c(n([O-])c3cc(F)c(F)cc31)CCCC2 -17.5%, Cc1noc(C)c1-c1cc(Nc2ccc(F)cc2)ncn1 -1.17% [at 2.29 µM], COc1ccc(/C=C(/C#N)C(=O)Nc2cc(C)ccc2C)cc1C(=O)O 6.97%, CC(=O)N(/N=C1\Sc2ccccc2C1=O)c1ccccc1 -1.76%, COc1cccc(-c2cc(NCc3ccccc3OC)ncn2)c1 -9.54% [at 2.29 µM], CC(O)(P(=O)(O)O)P(=O)(O)O -5.54% [at 25.6 µM], Cc1cccc(CNc2nc(-c3ccccc3CN(C)C)nc3ccccc23)c1 -1.33% [at 2.29 µM], C/C=C\C1=C(CO)C(=O)C2O[C@]2(CC=C(C)C)C1=O (stereo not given in full) 9.54% [at 11.4 µM], CN(C)c1ncc2ncc(=O)n(C)c2n1 -11.8%, COc1cccc(C(C#N)N2N=C(C)CC2(C)C)c1O (stereo not given) -17.8%, CC(=O)NNC(=O)CCC(=O)Nc1ccccc1 -2.97%, CCOC(=O)C1=C(N)Oc2ccc(Br)cc2[C@@H]1[C@@H](C#N)C(=O)OCC 4.51%, CCOC(=O)c1cn(-c2nc(-c3ccc(Cl)cc3)cs2)c2c(F)c(N3CC(C)OC(C)C3)c(F)cc2c1=O (stereo not given) -40.2%, CN1CCN(c2ccc([N+](=O)[O-])cc2S(=O)(=O)N2CCOCC2)CC1 -10.1%, Nc1nc(-c2cccnc2)cc(-c2cc(-c3cccnc3)nc(N)n2)n1 -11.2% [at 11.4 µM], NC(=O)C[C@H](N)C(N)=O -1.03% [at 11.4 µM], O=C(/C=C\c1ccc(O)c(O)c1)O[C@@H](Cc1ccc(O)c(O)c1)C(=O)O -21.8%, COc1ccc(CC(=O)Nc2ccc(-c3noc(-c4cccc(OC)c4)n3)cc2)cc1 -12.6%, O=S(=O)(O)[C@@H](CO)c1ccccc1 (tested in a mixture with another compound) -2.54% [at 11.4 µM], COc1ccc(-c2nc3cnc(N4CCN(C)CC4)nc3n(C)c2=O)cc1 -18.2%, COc1ccc(CNc2ncncc2-c2cccc(NS(C)(=O)=O)c2)c(OC)c1 -18.5% [at 2.29 µM], Nc1ccn([C@H]2O[C@@H](COP(=O)(O)O)[C@@H](O)[C@H]2O)c(=O)n1 -6.67% [at 11.4 µM], Cc1nn2c(C)nc3sc4c(c3c2nc1=O)CC(C)(C)OC4 -21%, CCOC(=O)c1ccc(NC(=O)CC2NCCNC2=O)cc1 (stereo not given) 25.5%, FC(F)(F)c1ccccc1-c1nc(NCc2cccnc2)c2ccccc2n1 -20.3% [at 2.29 µM], O=[N+]([O-])c1cccc(/C=N/Nc2cc(Cl)nc(-c3ccccc3)n2)c1 -21.3%, COc1ccccc1-c1cc(Nc2ccc(F)cc2)ncn1 -2.06% [at 2.29 µM], O=C1C2CCC(C(O)C2)N1Cc1ccccc1 (stereo not given) -15.5%, Nc1ccn([C@H]2O[C@H](CO)[C@@H]3[O][Sn]([c]4ccccc4)([c]4ccccc4)[O][C@H]32)c(=O)n1 24.8% [at 11.4 µM], COc1cccc2c1C(=O)c1c(O)c3c(c(O)c1C2=O)C[C@](O)(C(=O)CO)C[C@H]3O[C@@H]1C[C@H](N)[C@H](O)[C@H](C)O1 -8.75% [at 25.6 µM], O=C(O)[C@@H]1Cc2c([nH]c3ccccc23)[C@@H](CCCCO)N1 -6.46% [at 11.4 µM], Cc1noc(C)c1-c1nc(NC2CCNCC2)c2ccccc2n1 13% [at 2.29 µM], CN1CCN(c2ncncc2-c2ccc(C(=O)N(C)C)cc2)CC1 16.3% [at 2.29 µM], FC(F)(F)c1ccccc1-c1cncnc1NCc1cccnc1 6.26% [at 2.29 µM], COC(=O)C/C=C\[C@@H](C)[C@@H](CO)NS(=O)(=O)c1ccc(C)cc1 -7.12% [at 11.4 µM], CN1CCN(c2nc(-c3ccoc3)nc3ccccc23)CC1 6.78% [at 2.29 µM]

AC50, active:
O=C(Cn1cnc2ccccc2c1=O)Nc1nnc(SCc2ccccc2)s1 8.91 µM, CNC(=O)[C@H](C)[C@H]1C[C@]1(C)[C@H](NC(=O)OCc1ccccc1)c1ccccc1 10 µM, O=C(Nc1ccccc1-c1nc2ccccc2[nH]1)c1ccc(S(=O)(=O)N2CCCCC2)cc1 2 µM, COC(=O)[C@@]1(Cc2ccc(F)cc2)[C@H]2c3cc(C(=O)N(C)C)n(Cc4ccc(C)c(F)c4F)c3C[C@H]2CN1C(=O)c1ccccc1 25.1 µM, CCOc1ccc(/C=C/C2=Cc3c(sc(NC(=O)CSc4n[nH]c(N)n4)c3C#N)C(C)(C)C2)cc1 10 µM, Cc1ccc(N=CC2=C(O)CC(c3ccco3)CC2=O)cc1 (stereo not given) 8.91 µM, CC(C)(C)C(=O)Nc1cccc(-c2nc3ccccc3c(=O)o2)c1 12.6 µM, Cc1sc2nc(C3CC3)nc(SCC(=O)N3CC(=O)Nc4ccccc43)c2c1C 1 µM, COc1ccc(OC)c(NC(=O)c2c3c(nc4ccccc24)CCC3)c1 14.1 µM, O=C(NCc1ccccc1)c1ccc(S(=O)(=O)N2CCCc3ccccc32)cc1 3.16 µM, CCOC(=O)C1=C(CSc2nc3ccccc3s2)NC(=O)NC1c1cc(C)ccc1C (stereo not given) 3.55 µM, O=C(c1cccc(F)c1)N1CCC[C@@]2(CCN(Cc3nccs3)C2)C1 10 µM, COC(=O)c1ccccc1N/C=C1\CCc2c(c(C)nn2-c2ccccn2)C1=O 14.1 µM, COc1ccc(CN(CCC#N)C(=S)NC(=O)c2ccccc2)cc1 0.631 µM, CSC1=N/C(=C\c2ccc(C)cc2)C(=O)S1 22.4 µM, CC(Oc1ccc(Cl)cc1)C(=O)/C=C/N(C)C (stereo not given) 12.6 µM, COc1ccc(O[C@H]2C=C[C@@H](c3ccccc3)O[C@H]2COC(=O)N2CCCCC2)cc1 2.51 µM, O=C(Cc1cccc2ccccc12)N/N=C/c1ccc(Sc2nc3ccccc3s2)o1 0.282 µM
